Reference: PubChem BioAssay (NCATS)
Results filed as inconclusive are left out. Activity calls are given as the source filed them. Calls come from the whole dose curve; as a rule, active = well fitted curve in the direction sought with a large enough effect; inconclusive = small, poorly fitted or top-dose-only effect, or another doubt; inactive = no such curve, though single readings can be large; an effect the other way counts as inactive or inconclusive.

Experiments:
[1] = Cellular Toxicity (caspase-3) MRC-5 (AID 659); conditions: MRC-5 cells, luminescence, normalized: DMSO 0%, 10 µM staurosporine 100%; series mostly up to 91.7 µM
In short: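 Luminescent Caspase-Glo 3/7 read-out (1 h, room temperature) after a 16 h, 37 °C compound exposure of MRC-5 lung fibroblasts at 1500 cells/well. Concentration-response AC50 from Hill equation; 0% DMSO, 100% 10 uM staurosporine.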

[2] = Cellular Toxicity (caspase-3) Mesangial (AID 660); conditions: mesangial cells, normalized: DMSO 0%, 100 µM tamoxifen 100%; series mostly up to 91.7 µM;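 note: combined caspase 3 and 7 activity read by Caspase-Glo luminescence; cells exposed to compound for 16 h before the caspase read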
In short: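 Luminescent Caspase-Glo 3/7 readout (aminoluciferin substrate cleavage, 20 min RT) after 16 h compound exposure at 37 °C of normal human mesangial cells. Signal increase normalized between DMSO basal and 100 uM tamoxifen; Hill-equation AC50.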

[3] = Cellular Toxicity (caspase-3) SK-N-SH (AID 661); conditions: SK-N-SH caspase-3 activation, qHTS, DMSO as zero, staurosporine as full; series mostly up to 91.7 µM;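 note: cells exposed to compound for 16 hours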
In short: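 Luminescent Caspase-Glo 3/7 read-out after 16 hr compound exposure of SK-N-SH neuroblastoma cells at 37 °C. Signal increase normalized to DMSO (basal) and 10 uM staurosporine (100%); AC50 from Hill equation fits of qHTS concentration-response data.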

[4] = Cellular Toxicity (caspase-3) H-4-II-E (AID 663); conditions: H-4-II-E rat hepatoma; Potency: caspase-3 activation; series mostly up to 92.2 µM;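 note: cells exposed to compound for 16 hr before readout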
In short: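 Caspase 3/7 activation measured by luminescent aminoluciferin substrate cleavage after 16 hr compound treatment of H-4-II-E cells in complete medium. Increase normalized between DMSO (basal) and 100 uM tamoxifen (100%); Hill-equation AC50 from concentration-response.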

[5] = Cellular Toxicity (caspase-3) Hek293 (AID 664); conditions: HEK293 caspase-3 activation, DMSO = 0%, 100 µM tamoxifen = 100%; at 92.2 µM (top of the series);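 note: cells exposed to compound for 16 h at 37 °C before readout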
In short: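 Luminescent Caspase-Glo 3/7 readout (aminoluciferin release) in HEK293 cells after 16 h compound treatment, 37 °C. Normalization: DMSO = basal, 100 uM tamoxifen = 100% stimulation. Concentration-response fitted with standard Hill equation for AC50.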

[6] = Cellular Toxicity (caspase-3) N2a (AID 665); conditions: N2a cells, luminescence, normalized: DMSO 0%, 10 µM staurosporine 100%; series mostly up to 92.2 µM;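 note: compound exposure lasted 16 h at 37 °C before readout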
In short: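 Luminescent Caspase-Glo 3/7 readout in N2a mouse neuroblastoma cells after 16 h compound exposure at 37 °C. Signal scaled to DMSO (basal) and 10 uM staurosporine (100%). Concentration-response fitted with Hill equation for AC50.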

[7] = Cellular Toxicity (caspase-3) NIH 3T3 (AID 666); conditions: NIH 3T3 caspase-3 activation, apoptosis/toxicity, 0% DMSO, 100% is 100 µM tamoxifen; series mostly up to 92.2 µM;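 note: 0% = DMSO basal and 100% = 100 µM tamoxifen stimulation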
In short: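 NIH 3T3, 1000 cells/well, 5 hr settle then 16 hr compound at 37°C; Caspase-Glo 3/7, 20 min RT, luminescence. DMSO = basal, 100 uM tamoxifen = 100%. Hill-equation AC50, qHTS.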

[8] = Cellular Toxicity (caspase-3) Renal Proximal Tubule (AID 667); conditions: renal proximal tubule cells, primary cells freshly taken from rat; Potency: caspase-3 activation; series mostly up to 91.7 µM;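 note: cells exposed to compound for 16 hours at 37 °C before detection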
In short: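 AC50 derived by standard Hill fit of concentration-response data, normalized between DMSO basal and 10 uM staurosporine as 100% stimulation. Cells: primary rat kidney proximal tubule, 16 h treatment at 37 °C.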

[9] = target: Cytochrome P450 2C9 (Homo sapiens) (UniProt P11712); assay: qHTS Assay for Inhibitors and Substrates of Cytochrome P450 2C9 (AID 883); conditions: recombinant CYP2C9, luciferin-H luminescence, 60 min; series mostly up to 11.4 µM; note: % is set by controls: 0 for no effect and ±100 for the full control effect; nearly all actives have a fitted effect of over 60% in size
In short: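 Turnover of Luciferin-H (100uM, KM) by 10nM human CYP2C9 was measured over 60 min at 37C with NADPH regeneration; inhibitors and some substrates reduce luminescence. Data normalized to sulphaphenazole 57uM.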

[10] = target: Cytochrome P450 3A4 (Homo sapiens) (UniProt P08684); assay: qHTS Assay for Activators of Cytochrome P450 3A4 (AID 885); conditions: recombinant CYP3A4, Luciferin-PPXE luminescence, 60 min; series mostly up to 11.4 µM; note: nearly all actives have a fitted effect of over 65% in size
In short: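 Luminescent readout of luciferin formed from 25 uM Luciferin-PPXE (KM level) by 20 nM CYP3A4 in 200 mM KPO4, with 60 min NADPH-driven reaction at room temperature after 10 min compound exposure. Ketoconazole (57 uM) defined 100% inhibition.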

[11] = target: Cytochrome P450 2D6 (Homo sapiens) (UniProt P10635); assay: qHTS Assay for Inhibitors and Substrates of Cytochrome P450 2D6 (AID 891); conditions: recombinant CYP2D6, luciferin-ME EGE luminescence; series mostly up to 11.4 µM; note: potency is the fitted concentration of half-maximal effect; nearly all actives have a fitted effect of over 60% in size
In short: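 Luminescent read-out of luciferin formed by 5 nM human CYP2D6 demethylating 30 uM Luciferin-ME EGE (Km level) over 60 min at room temperature after NADPH regeneration addition. Data normalized to full inhibition by 1.43 uM quinidine.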

[12] = target: Cytochrome P450 2C19 (Homo sapiens) (UniProt P33261); assay: qHTS Assay for Inhibitors and Substrates of Cytochrome P450 2C19 (AID 899); conditions: recombinant CYP2C19, luciferin-H EGE luminescence; series mostly up to 11.4 µM; note: % is set by controls: 0 for no effect and ±100 for the full control effect; nearly all actives have a fitted effect of over 60% in size
In short: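 Reactions contain 5nM enzyme, 10uM Luciferin-H EGE (KM) and 50mM KPO4; compound preincubates 10 min at 37C, NADPH regeneration starts turnover for 60 min. Luminescence after detection reagent gives activity.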

[13] = MultiTox-Fluor Cytotoxicity Assay - LYMP1-001 - Dead Cells (AID 946); conditions: LYMP1-001 lymphoblastoid cells, dead-cell protease fluorescence; series mostly up to 92.2 µM
In short: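 Cytotoxicity as increased dead-cell protease fluorescence (bis-AAF-R110, 485/520 nm), read 60 min after MultiTox-Fluor reagent. Human lymphoblastoid line exposed 16 h; Hill-fitted AC50, with DMSO as 0% and 15 uM tetraoctylammonium bromide as 100%.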

[14] = MultiTox-Fluor Cytotoxicity Assay - LYMP1-001 - Live Cells (AID 947); conditions: LYMP1-001 lymphoblastoid cells, live-cell protease fluorescence viability; series mostly up to 92.2 µM; note: potency is the fitted concentration of half-maximal effect
[15] = Cell Viability - LYMP1-002 - Assay at 16 hr (AID 948); conditions: LYMP1-002 lymphoblastoid cell viability; series mostly up to 92.2 µM; note: potency is the fitted concentration of half-maximal effect
In short: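 Seed 2500 LYMP1-002 cells per well in complete medium and hold 5 hr at 37 C. Add compound across a concentration series and incubate 16 hr at 37 C. Add CellTiter-Glo, wait 30 min at room temperature, read luminescence.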

[16] = MultiTox-Fluor Cytotoxicity Assay - LYMP1-002 - Dead Cells (AID 960); conditions: LYMP1-002 lymphoblastoid cells, dead-cell protease fluorescence; series mostly up to 46.1 µM; note: nearly all actives have a fitted effect of over 60% in size
In short: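 Readout: fluorescence at 485/520 from cell-impermeant bis-AAF-R110 cleaved by proteases leaking from damaged cells. LYMP1-002 lymphoblastoid line, 16 hr compound treatment at 37 C, concentration-response in qHTS format; Hill-equation AC50 values.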

[17] = MultiTox-Fluor Cytotoxicity Assay - LYMP1-003 - Dead Cells (AID 961); conditions: LYMP1-003 lymphoblastoid cells, dead-cell protease fluorescence; series mostly up to 92.2 µM; note: nearly all actives have a fitted effect of over 70% in size
In short: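 Dead-cell protease release, detected as bis-AAF-R110 fluorescence at 485/520 nm, was measured in LYMP1-003 cells after 16 h compound treatment at 37 C. AC50 values came from Hill-modeled qHTS curves normalized to DMSO (0%) and 15 uM tetraoctylammonium bromide (100%).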

[18] = Cell Viability - LYMP1-003 - Assay at 24 hr (AID 963); conditions: LYMP1-003 lymphoblastoid cell viability; series mostly up to 92.2 µM; note: potency is the fitted concentration of half-maximal effect
In short: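 CellTiter-Glo luminescence (intracellular ATP) read after 24 hr, 37 C compound exposure of 2500 LYMP1-003 human lymphoblastoid cells/well in complete medium; qHTS concentration series; AC50 via standard Hill equation.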

Cytochrome P450 3A4 (Homo sapiens), sequence (P08684 whole entry, looked up): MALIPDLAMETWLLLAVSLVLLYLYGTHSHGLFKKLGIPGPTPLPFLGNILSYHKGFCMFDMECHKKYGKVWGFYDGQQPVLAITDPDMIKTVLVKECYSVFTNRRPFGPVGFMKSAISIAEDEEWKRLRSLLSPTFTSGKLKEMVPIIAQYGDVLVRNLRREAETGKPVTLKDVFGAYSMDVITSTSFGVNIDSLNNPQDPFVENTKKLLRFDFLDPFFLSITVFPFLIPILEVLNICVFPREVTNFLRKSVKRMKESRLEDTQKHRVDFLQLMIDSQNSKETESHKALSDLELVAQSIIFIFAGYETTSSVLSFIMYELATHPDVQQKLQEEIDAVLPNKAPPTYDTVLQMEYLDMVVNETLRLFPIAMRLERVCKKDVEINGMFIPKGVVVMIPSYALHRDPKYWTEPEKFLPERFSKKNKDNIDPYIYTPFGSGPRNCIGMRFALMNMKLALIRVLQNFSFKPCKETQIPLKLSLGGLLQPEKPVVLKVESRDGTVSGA
Cytochrome P450 2C9 (Homo sapiens), sequence (P11712 whole entry, looked up): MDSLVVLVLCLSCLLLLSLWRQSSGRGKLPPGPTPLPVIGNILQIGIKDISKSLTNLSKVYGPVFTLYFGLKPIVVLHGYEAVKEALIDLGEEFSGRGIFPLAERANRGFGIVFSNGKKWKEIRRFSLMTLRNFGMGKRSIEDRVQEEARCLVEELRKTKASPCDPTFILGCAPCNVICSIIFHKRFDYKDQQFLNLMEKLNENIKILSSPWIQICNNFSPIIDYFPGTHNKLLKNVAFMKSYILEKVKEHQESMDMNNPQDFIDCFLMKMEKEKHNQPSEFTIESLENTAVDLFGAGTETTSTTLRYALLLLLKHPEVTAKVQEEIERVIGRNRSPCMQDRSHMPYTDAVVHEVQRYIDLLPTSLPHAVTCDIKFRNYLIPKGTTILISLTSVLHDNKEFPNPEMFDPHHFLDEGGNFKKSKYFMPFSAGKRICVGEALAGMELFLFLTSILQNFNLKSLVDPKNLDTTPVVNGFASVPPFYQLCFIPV
Cytochrome P450 2C19 (Homo sapiens), sequence (P33261 whole entry, looked up): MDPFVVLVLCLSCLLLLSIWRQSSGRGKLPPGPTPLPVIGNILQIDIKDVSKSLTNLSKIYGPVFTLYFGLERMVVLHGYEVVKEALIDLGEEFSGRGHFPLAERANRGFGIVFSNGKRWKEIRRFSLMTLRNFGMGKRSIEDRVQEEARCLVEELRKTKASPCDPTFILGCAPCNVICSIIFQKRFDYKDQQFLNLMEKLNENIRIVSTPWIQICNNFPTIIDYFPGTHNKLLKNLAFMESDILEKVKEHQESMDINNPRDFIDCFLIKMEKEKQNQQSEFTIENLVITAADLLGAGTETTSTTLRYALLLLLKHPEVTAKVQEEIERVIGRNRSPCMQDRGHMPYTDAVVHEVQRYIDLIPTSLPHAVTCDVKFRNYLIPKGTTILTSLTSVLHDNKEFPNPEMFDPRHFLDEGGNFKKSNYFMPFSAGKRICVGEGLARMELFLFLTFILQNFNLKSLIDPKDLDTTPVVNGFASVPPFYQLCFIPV
Cytochrome P450 2D6 (Homo sapiens), sequence (P10635 whole entry, looked up): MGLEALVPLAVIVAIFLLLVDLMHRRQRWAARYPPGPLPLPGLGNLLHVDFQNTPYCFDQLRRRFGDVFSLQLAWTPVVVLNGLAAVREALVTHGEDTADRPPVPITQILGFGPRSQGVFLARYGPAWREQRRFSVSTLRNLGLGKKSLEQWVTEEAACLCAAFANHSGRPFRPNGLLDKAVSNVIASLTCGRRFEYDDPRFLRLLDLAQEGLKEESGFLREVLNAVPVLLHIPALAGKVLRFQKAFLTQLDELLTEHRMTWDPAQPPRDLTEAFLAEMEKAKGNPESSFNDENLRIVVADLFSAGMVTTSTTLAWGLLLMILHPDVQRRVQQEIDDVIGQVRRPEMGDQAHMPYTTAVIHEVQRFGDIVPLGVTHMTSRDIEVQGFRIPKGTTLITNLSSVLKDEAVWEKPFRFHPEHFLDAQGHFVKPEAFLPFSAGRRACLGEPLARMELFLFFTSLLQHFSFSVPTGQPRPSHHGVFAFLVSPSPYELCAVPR

N=C1C=CC(=C(c2ccc(N)cc2)c2ccc(N)cc2)C=C1
active: Potency [11] 1.58 µM | Potency [14] 15.8 µM | Potency [15] 25.1 µM | Potency [18] 15.8 µM
inactive: outcome [1] | outcome [2] | outcome [3] | Potency [4] | caspase-3 activation [5] -1.95% | outcome [6] | outcome [7] | Potency [8] | Potency [9] | Potency [10] | Potency [12] | Potency [13] | Potency [16] | Potency [17]
